Measurements: PubChem BioAssay AID372 (MTDP, 2006)
About 770 (0.77%) of roughly 100,000 compounds were called active. For the sample, actives were picked, then their nearest neighbours and some compounds at random. A number with no mark means an inactive call. Cut-off read from the data, not from the text of the source: active = inhibition above about 50%; inactive = the rest.

What follows are molecules tested against Gag-Pol polyprotein (Human immunodeficiency virus type 1 group M subtype B (isolate HXB2)) (UniProt P04585) (assay: RNase H inhibition, HIV 1 Gag Pol polyprotein, FRET biochemical assay, screening (AID 372)). Settings: HIV-1 RT RNase H, FRET RNA/DNA substrate fluorescence; at 10 µM; hits give high values.

Row | Structure (SMILES) | inhibition
1 | Oc1ccccc1C(=S)N1CCOCC1 | 24%
2 | CCOc1ccc(C(=O)Nc2ccc(NC(=O)c3ccccc3)cc2)cc1[N+](=O)[O-] | 56% (active)
3 | COc1ccc(Cl)cc1C(=O)Nc1ccc(Cl)c(-c2nc3ncccc3o2)c1 | 57% (active)
4 | Cc1c(O)ccc2c(=O)c(-c3ccccc3Cl)coc12 | 9%
5 | Cc1ccc(S(=O)(=O)/N=C2/C=C(Cl)C(=O)c3ccccc32)cc1 | 20%
6 | Cc1ccc(Sc2ccc(/C=C3/SC(=S)N(C)C3=O)o2)cc1 | 45%
7 | COc1ccc(Nc2ccc(C(F)(F)F)cc2[N+](=O)[O-])cc1 | 7%
8 | COc1ccc(C(=O)NC(=S)Nc2ccc(-c3nc4ccc(C)cc4o3)cc2)cc1[N+](=O)[O-] | 54% (active)
9 | Cc1ccc2nc(-c3ccc(NC(=S)NC(=O)c4ccccc4)cc3)oc2c1 | 58% (active)
10 | Cc1ccccc1N1C(=O)C2C3c4ccccc4C(C)(c4ccccc43)C2C1=O (stereo unspecified) | 0%
11 | O=C(N/N=C/c1ccccc1Cl)c1cccc(Cl)c1 | 8%
12 | Clc1ccc(OCCOCCOc2cccc3cccnc23)c2ccccc12 | 45%
13 | Cc1nc2n(CC(=O)N3CCOCC3)c3ccccc3n2n1 | 1%
14 | CCCCCCOC(=O)C1=C(C)NC(=O)NC1c1ccc(Br)cc1 (stereo unspecified) | 53% (active)
15 | COc1cc(/C=C2/SC(=S)NC2=O)cc(Cl)c1OCC(C)COc1ccccc1 (stereo unspecified) | 50% (active)
16 | CCc1ccccc1N1C(=O)/C(=C/c2ccc(N3CCCCC3)o2)C(=O)NC1=S | 19%
17 | Cc1cc(C)cc(N(CC(=O)NCCSCc2ccc(Cl)cc2)S(C)(=O)=O)c1 | 57% (active)
18 | CCOC(=O)c1sc(NC(=O)C2CC3CCC2C3)c(C(=O)OCC)c1C (stereo unspecified) | 10%
19 | Cc1ccc(S(=O)(=O)N2CCC(CN3C(=O)c4cccc5cccc(c45)C3=O)CC2)cc1 | 25%
20 | COc1cc(/C=c2/sc3nc4c(C)c(C)ccc4n3c2=O)cc(OC)c1OC(C)=O | 8%
21 | COc1ccccc1/C=C\C=N\n1c(-c2ccc(Cl)cc2Cl)n[nH]c1=S | 34%
22 | Cc1ccc(S(=O)(=O)Oc2cccc(/C=C3\SC(N)=NC3=O)c2)cc1 | 15%
23 | CCOC(=O)c1c(C)oc2c(F)c(F)c(F)c(F)c12 | 22%
24 | CC(=O)N/N=C/c1ccc(-c2ccc([N+](=O)[O-])cc2Br)o1 | 13%

Row | Structure (SMILES) | inhibition
25 | Cc1ccc2nc(-c3cccc(NC(=O)c4ccc5ccccc5c4)c3)oc2c1 | 38%
26 | CC(=O)Nc1ccc(NC(=O)c2cccc3ccccc23)cc1 | 32%
27 | O=C(Nc1cccc(Cl)c1Cl)c1ccc(-c2ccc(Br)cc2)o1 | 57% (active)
28 | Clc1cccc(Cl)c1OCCN1CCCC1 | 56% (active)
29 | CC(=O)c1cccc(NC(=O)CC2S/C(=N\N=C(/C)C(C)(C)C)NC2=O)c1 (stereo unspecified) | 7%
30 | CCOC(=O)c1c(NC(=O)Cc2ccc(Cl)cc2)sc(C(=O)Nc2ccccc2OC)c1C | 0%
31 | O=C(NC(=S)Nc1ccc2oc(-c3ccccc3)nc2c1)c1ccccc1Cl | 7%
32 | O=S(=O)(N=C1C(Cl)=C(Cl)C(=NS(=O)(=O)c2ccccc2)C(Cl)=C1Cl)c1ccccc1 | 31%
33 | CCOC(=O)c1cc(-c2ccccc2)sc1NC(=O)COc1ccccc1[N+](=O)[O-] | 57% (active)
34 | O=C1NC(=O)c2ccc3c4c(ccc1c24)CC3 | 2%
35 | O=C1c2ccccc2C(=O)c2c(O)c([N+](=O)[O-])cc(O)c21 | 20%
36 | N#C/C(=C/Nc1ccccc1F)c1nc(-c2ccc3c(c2)OCO3)cs1 | 12%
37 | COc1cc(OC)cc(C(=O)N2CCN(c3ccc([N+](=O)[O-])cc3Cl)CC2)c1 | 9%
38 | COc1ccc(N2C(=O)/C(=C\c3ccc([N+](=O)[O-])o3)C(=O)NC2=S)cc1 | 43%
39 | COc1nc(Nc2ccccc2)nc(NC(C)(C)C)n1 | 7%
40 | CCc1cc2c(=O)n(N)c(CCC(=O)O)nc2s1 | 6%
41 | CCc1ccc(-c2nc(-c3ccccn3)no2)cc1 | 15%
42 | Oc1ccc(Cl)cc1-c1cc(-c2ccc(Cl)cc2)n[nH]1 | 0%
43 | CCOC(=O)C(=Cc1ccc(OCc2ccc([N+](=O)[O-])cc2)c(OC)c1)C(=O)OCC | 59% (active)
44 | COc1ccc(C(=O)/C=C/NCC(=O)c2ccccc2)cc1 | 19%
45 | O=C1/C(=C/c2ccc(O)c([N+](=O)[O-])c2)SC(=S)N1Cc1ccccc1 | 23%
46 | CC1=NN(c2ccc(S(N)(=O)=O)cc2)C(=O)/C1=C\c1ccc(-c2ccc([N+](=O)[O-])cc2)o1 | 63% (active)
47 | Cn1c(=O)c2[nH]c(N/N=C(/C#N)C(N)=O)nc2n(C)c1=O | 8%
48 | COc1cccc2cc(C(C)=O)c(=O)oc12 | 3%

Row | Structure (SMILES) | inhibition
49 | CCOc1ccccc1C=Nn1c(-c2ccc(Cl)cc2Cl)n[nH]c1=S | 15%
50 | COc1cc(/C=C2\SC(=S)NC2=O)cc(Br)c1OC(=O)c1ccccc1 | 58% (active)
51 | Cc1ccc(C(=O)Nc2ccccc2)cc1[N+](=O)[O-] | 7%
52 | COc1ccc(/C=C2\SC(=NCc3ccccc3)N(Cc3ccccc3)C2=O)cc1C(=O)O | 23%
53 | COc1ccc(C2CC(=O)C3=C(C2)NC(C)=C(C(=O)OCC(C)C)C3c2cc3c(cc2Cl)OCO3)cc1 (stereo unspecified) | 10%
54 | COc1cc(C(=O)Nc2ccc(Cc3ccc(NC(=O)c4cc(OC)c(OC)c(OC)c4)cc3)cc2)cc(OC)c1OC | 1%
55 | COC(=O)CSc1nc(N)c(C#N)c(-c2ccc(O)cc2)c1C#N | 2%
56 | Cc1ccc(NC(=S)NC(=O)c2ccccc2F)cc1C | 15%
57 | O=C(O)c1cccc(N2C(=O)c3ccc4c5c(ccc(c35)C2=O)CC4)c1 | 56% (active)
58 | Cc1ccc(-c2nc(NC(=O)c3cccc(F)c3)sc2-c2ccccc2)cc1 | 16%
59 | O=C(/C=C/c1ccco1)Nc1ccc2oc(-c3ccccc3)nc2c1 | 15%
60 | CC1=NN(c2ccc(S(N)(=O)=O)cc2)C(=O)/C1=C\c1ccc(-c2cccc([N+](=O)[O-])c2)o1 | 57% (active)
61 | CCOc1cc(C2C(C(=O)OCc3ccc(OC)cc3)=C(C)NC3=C2C(=O)CCC3)cc(Cl)c1O (stereo unspecified) | 2%
62 | CC12C=CC(O1)C1C(=O)N(c3ccc([N+](=O)[O-])cc3)C(=O)C12 (stereo unspecified) | 11%
63 | Cc1ccc(N2NC(=O)/C(=C/c3ccc(Br)cc3)C2=O)cc1C | 15%
64 | O=C(Nc1ccc2nn(-c3ccc(Cl)cc3)nc2c1)c1ccc([N+](=O)[O-])cc1 | 31%
65 | O=C(O)C1Nc2c(I)cccc2C2C=CCC12 (stereo unspecified) | 30%
66 | CCN(CC)CCOc1ccccc1C | 3%
67 | O=[N+]([O-])c1ccc(-c2ccc(/C=N/n3cnnc3)o2)c(Br)c1 | 12%
68 | O=C(Nc1ccc(Cl)cc1)Nc1ccc(-c2nc3ccccc3s2)cc1 | 17%
69 | COC(=O)c1ccccc1NC(=O)COc1ccc(Cl)cc1C | 4%
70 | COc1ccc(C(=O)NC(=S)Nc2ccc(S(=O)(=O)N=C(N)N)cc2)cc1 | 2%
71 | O=C(Nc1cccc(Cl)c1)Nc1cc(Cl)ccc1Cl | 0%
72 | COc1ccc(OC)c(NC(=O)CN(c2ccc(C(C)C)cc2)S(=O)(=O)c2ccccc2)c1 | 8%

Row | Structure (SMILES) | inhibition
73 | O=C(/C=C/c1ccccc1)NC(=S)Nc1ccc(Br)cn1 | 21%
74 | CC(C)(C)C1=CC(C(C)(C)C)=C([N+](=O)[O-])C(=O)C1=O | 6%
75 | CCCC1=C(C(=O)OCC)C(c2cc(C)c(OC)cc2C)C(C#N)=C(N)O1 (stereo unspecified) | 2%
76 | Cc1ccccc1NCC(=O)N/N=C\c1c(Br)cc(Br)c(O)c1Br | 16%
77 | Cc1cccc(C=Nn2c(-c3ccccc3)n[nH]c2=S)c1 | 22%
78 | Clc1cccc(Cl)c1OCCCN1CCCCC1 | 2%
79 | CC(C)(O)C#CCN1CCOCC1 | 0%
80 | Cc1ccc(N2C(=O)/C(=C/c3ccc(O)cc3)C(=O)NC2=S)cc1 | 6%
81 | CCCOC(=O)C1=C(C)NC(=O)NC1c1cccc2ccccc12 (stereo unspecified) | 4%
82 | O=C(N/N=C/c1ccccc1[N+](=O)[O-])c1cc(O)cc(O)c1 | 3%
83 | Cc1cccc(C)c1NC(=S)NC(=O)c1ccc(Br)cc1 | 2%
84 | O=C(N/N=C/c1ccc(Cl)cc1Cl)c1ccc(O)c(O)c1 | 57% (active)
85 | Oc1ccc(Nc2nc3ccccc3nc2Nc2ccc(O)cc2)cc1 | 12%
86 | O=C1NN(c2ccc(Cl)c(Cl)c2)C(=O)/C1=C/c1ccc(O)c(O)c1 | 49%
87 | COc1ccc(CNC(=O)N2CCOCC2)cc1 | 20%
88 | CC(C)COc1ccc(/C=C2\SC(=S)NC2=O)c2ccccc12 | 51% (active)
89 | Cc1c(C(=O)O)cccc1-n1c(=O)c2cc3c(=O)n(-c4cccc(C(=O)O)c4C)c(=O)c3cc2c1=O | 10%
90 | COc1ccc(NC(=O)c2c(NC(=O)c3ccco3)sc3c2CCC3)cc1 | 15%
91 | CCOc1ccccc1NC(=O)CCCN1C(=O)/C(=C/c2ccc(C)cc2)SC1=S | 27%
92 | O=C(Nc1ccccc1)Nc1nnc(Cc2ccc(Cl)c(Cl)c2)s1 | 16%
93 | C=CCN1C(=O)C(O)=C(C(C)=O)C1c1ccc(Br)cc1 (stereo unspecified) | 8%
94 | Cc1nc2ccccn2c1C(=O)N/N=C\c1ccccc1[N+](=O)[O-] | 9%
95 | COc1ccc(Br)c(C=Nc2cccc3nsnc23)c1O | 64% (active)
96 | O=C(Nc1ccc2oc(-c3cc(Br)ccc3Cl)nc2c1)c1ccccc1 | 29%
